# PubChem BioAssay (NCI)
# The panel holds about 79,000 compounds, 15% with a hit somewhere; the sample as a whole holds those more often. Values without a mark were called inactive. Activity calls are given as the source filed them. No stated cut-off is given here; in the data, active means growth inhibition above about 70%; inactive means the rest.
# Assay: NCI Yeast Anticancer Drug Screen. Data for the rad50 strain (AID 155);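 further: 0% = growth of vehicle-only cultures of the same strain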
# Conditions: S. cerevisiae rad50 strain growth inhibition, hits give high values; at 50.0 µM unless noted
# How it was run: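 Growth of the mutant yeast was measured after compound exposure and referenced to vehicle-treated cultures.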
row,Structure (SMILES),growth inhibition
1,CC(=O)Nc1cc(Cl)ccc1[N+](=O)[O-],8.95%
2,Cc1ccc(NC(=O)C2CCCCC2)cc1,5.85%
3,CN1C=C(C(N)=O)Cc2ccsc21,10.7%
4,C=C1CC2C=CC1C2 (stereo unspecified),3.65%
5,CC(=O)OCC1C2C=CC(C2)C1COC(C)=O (stereo unspecified),2.2%
6,COCc1ccccc1-n1nccc1S(C)=O (stereo unspecified),-10.9%
7,COc1cc2c(cc1OC)C(Cl)C(c1ccc(Br)cc1)=C2Cl (stereo unspecified),36.9%
8,C/C(=N/NC(N)=S)c1ccc([N+](=O)[O-])cc1,75.7% (active)
9,Cc1ncc(CN=Cc2ccc(Cl)cc2)c(N)n1,9.8%
10,CCCc1ccc(C)c(Br)c1,26.4%
11,CSc1ccc(NC(=O)Nc2cc(C)ccc2N=Nc2ccc(C)cc2)cc1,-1.5%
12,CC(=O)Oc1cc(OC(C)=O)c2c(OC(C)=O)c3c(OC(C)=O)cc(C)cc3cc2c1,40.5%
13,CCCNC(=O)Cn1c(-c2ccccc2)cc2ccccc21,13.4%
14,CCCCCCCCCCCCC(=O)N1CCOCC1,99.5% (active)
15,NCCCCCCCCCCN,-22.9%
16,CCCN(CCC)C(=O)c1ccccc1C,9.5%
17,O=C(c1ccccc1)C(Oc1ccccc1)c1ccccc1 (stereo unspecified),39.5%
18,Cc1nc2cccc3ccc4c5ccccc5cc1c4c32,70% (active)
19,Cc1ccccc1NS(=O)(=O)N1CCCCC1,-11.8%
20,CC(=O)OCCc1cc2ccccc2oc1=O,-9.05%
21,CC(=O)COC(=O)c1ccccc1,32.1%
22,O=C(O)c1cc([N+](=O)[O-])c(O)c2ccccc12,9.15%

# Assay: NCI Yeast Anticancer Drug Screen. Data for the mec2-1 strain (AID 157)
# Conditions: S. cerevisiae mec2-1 strain, hits give high values; at 50.0 µM unless noted
# How it was run: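 Growth inhibition is read against vehicle-treated controls after compound exposure of the mec2-1 yeast strain, which is defective in DNA damage repair or cell cycle control.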
row,Structure (SMILES),growth inhibition
1,CC1(C)N=C(N)N=C(N)N1c1ccc(N)cc1,-3.8%
2,O=C(CC(=O)Nc1ccccc1Cl)NNC(c1cc(N=Nc2ccc(Br)cc2)ccc1O)P(O)O (stereo unspecified),0.3%
3,COc1cc(C(=O)N2CCOC23CCN(Cc2ccccc2)CC3)cc(OC)c1OC,-30.6%
4,Cc1c(CCCl)c(N=P(c2ccccc2)(c2ccccc2)c2ccccc2)n2c(nc3ccccc32)c1C#N,-2.1%
5,CC(=O)OC1CCC(C(C)(C)C)CC1 (stereo unspecified),-41%
6,O=C1Nc2cc(Br)ccc2C1=O,23.1%
7,N#C/C(=C/NC(N)=S)C(N)=O,10.3%
8,C=Nc1ccc(Nc2ccccc2)cc1,-5.2%
9,O=C(N/N=C/c1ccc2c(c1)OCO2)c1ccccc1,-11.1%
10,CCCCCCCCC(=O)NCO,-10.9%
11,Cc1cc(S(=O)(=O)Nc2nc(N)nc(N3N=CCC3C)n2)c(SCC(=O)O)cc1Cl (stereo unspecified),6.25%
12,CC1=C(C(=O)Nc2cc(=O)n(C)c(=O)n2C)C(c2ccco2)C(C(=O)Nc2cc(=O)n(C)c(=O)n2C)=C(C)N1,17.9%
13,COc1ccc(/C=N/N2CN(C(C)C(=O)O)B(NCCC(C)C)N=C2N)cc1OC (stereo unspecified),-10.3%
14,CCN(CCO)c1cccc(C)c1,-19.1%
15,Nc1nc2ncc(COc3ccc(C(=O)O)cc3)nc2c(=O)[nH]1,3.2%
16,N#Cc1ccc(CC(=O)c2ccccc2)cc1,12.8%
17,O=[N+]([O-])c1cccnc1S(=O)(=O)c1ccccc1,5.7%
18,CC(=O)Nc1cc(Cl)ccc1[N+](=O)[O-],9.35%
19,Cc1ccc(NC(=O)C2CCCCC2)cc1,3.3%
20,CN1C=C(C(N)=O)Cc2ccsc21,-10.8%

row,Structure (SMILES),growth inhibition
1,C=C1CC2C=CC1C2 (stereo unspecified),-25.4%
2,CC(=O)OCC1C2C=CC(C2)C1COC(C)=O (stereo unspecified),-4.8%
3,COCc1ccccc1-n1nccc1S(C)=O (stereo unspecified),25.4%
4,COc1cc2c(cc1OC)C(Cl)C(c1ccc(Br)cc1)=C2Cl (stereo unspecified),67.3%
5,C/C(=N/NC(N)=S)c1ccc([N+](=O)[O-])cc1,-8.8%
6,Cc1ncc(CN=Cc2ccc(Cl)cc2)c(N)n1,17%
7,CCCc1ccc(C)c(Br)c1,15.8%
8,CSc1ccc(NC(=O)Nc2cc(C)ccc2N=Nc2ccc(C)cc2)cc1,-2.35%
9,CC(=O)Oc1cc(OC(C)=O)c2c(OC(C)=O)c3c(OC(C)=O)cc(C)cc3cc2c1,19.8%
10,CCCNC(=O)Cn1c(-c2ccccc2)cc2ccccc21,5.5%
11,CCCCCCCCCCCCC(=O)N1CCOCC1,99.7% (active)
12,NCCCCCCCCCCN,-5.1%
13,CCCN(CCC)C(=O)c1ccccc1C,-2%
14,O=C(c1ccccc1)C(Oc1ccccc1)c1ccccc1 (stereo unspecified),19.2%
15,Cc1nc2cccc3ccc4c5ccccc5cc1c4c32,15.2%
16,Cc1ccccc1NS(=O)(=O)N1CCCCC1,-24.4%
17,CC(=O)OCCc1cc2ccccc2oc1=O,23.9%
18,CC(=O)COC(=O)c1ccccc1,3.5%
19,O=C(O)c1cc([N+](=O)[O-])c(O)c2ccccc12,2.8%
